# Laboratory results reported in PubChem BioAssay (Tox21).
# Several values for one entry are separate records, joined by “and”; a condition that tells them apart may be missing. Identical values can stand only once. Results filed as inconclusive are left out. Entries that show only a call come without a potency. Activity calls are given as the source filed them. Unless noted, the call rests on the fitted dose curve; in most records, active means well fitted curve in the direction sought with a large enough effect in the repeat runs; inconclusive means weak or mixed curves; inactive means no such curve, though single readings can be large; an effect the other way counts as inactive or inconclusive.
# Assays:
# [1] = qHTS assay to identify aromatase inhibitors - cell viability counter screen (AID 743084);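 further: cells stimulated with testosterone during compound exposure; nearly all actives have a fitted effect of over 55% in size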
# [2] = molecular target: Aryl hydrocarbon receptor (Homo sapiens) (UniProt P35869); assay: qHTS assay to identify small molecule that activate the aryl hydrocarbon receptor (AhR) signaling pathway (AID 743085); further: nearly all actives have a fitted effect of over 15% in size; further: potency means the concentration at half of the fitted maximal effect;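 on activation: HG2L7.5c1 human HepG2 liver cells with stably integrated DRE-driven firefly reporter; series mostly up to about 70 µM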
# Chain of Aryl hydrocarbon receptor (Homo sapiens) (P35869 whole entry, looked up): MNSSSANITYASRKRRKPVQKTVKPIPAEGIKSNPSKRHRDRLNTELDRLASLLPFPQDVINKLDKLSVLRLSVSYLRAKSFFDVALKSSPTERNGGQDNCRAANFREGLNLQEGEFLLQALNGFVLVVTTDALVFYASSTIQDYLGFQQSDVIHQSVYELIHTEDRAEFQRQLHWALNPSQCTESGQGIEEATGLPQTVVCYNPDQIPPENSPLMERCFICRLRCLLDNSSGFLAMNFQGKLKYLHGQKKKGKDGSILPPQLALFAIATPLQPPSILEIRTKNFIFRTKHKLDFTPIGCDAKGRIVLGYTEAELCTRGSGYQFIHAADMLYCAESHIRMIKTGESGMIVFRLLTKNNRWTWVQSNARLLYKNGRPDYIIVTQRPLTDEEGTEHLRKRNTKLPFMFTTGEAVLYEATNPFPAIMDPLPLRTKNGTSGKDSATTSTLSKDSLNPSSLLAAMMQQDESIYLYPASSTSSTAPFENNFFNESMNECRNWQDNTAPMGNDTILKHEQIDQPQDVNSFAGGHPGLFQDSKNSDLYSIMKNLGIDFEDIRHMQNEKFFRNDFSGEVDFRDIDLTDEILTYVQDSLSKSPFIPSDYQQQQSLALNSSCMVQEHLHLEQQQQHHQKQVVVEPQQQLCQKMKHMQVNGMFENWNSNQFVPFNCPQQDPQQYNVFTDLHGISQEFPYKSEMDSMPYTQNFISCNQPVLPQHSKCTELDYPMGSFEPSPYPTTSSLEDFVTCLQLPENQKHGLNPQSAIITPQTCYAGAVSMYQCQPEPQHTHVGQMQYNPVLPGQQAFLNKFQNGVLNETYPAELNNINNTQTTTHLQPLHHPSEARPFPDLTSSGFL
# Summary of the method: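 HepG2 cells stably carrying a 20-DRE firefly luciferase reporter (HG2L7.5c1) treated with compound for 24 hr at 37C. Luciferase read by ONE-Glo luminescence, with CellTiter-Fluor viability read first.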
# [3] = qHTS assay to identify small molecule that activate the aryl hydrocarbon receptor (AhR) signaling pathway - cell viability counter screen (AID 743086);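 further: HepG2 liver cells carrying the AhR DRE luciferase reporter; series mostly up to about 70 µM; nearly all actives have a fitted effect of over 45% in size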
# Summary of the method: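 HepG2-AhR-luc (HG2L7.5c1) cells, 4000/well, were preincubated 5 h at 37C, exposed to compound in qHTS format for 24 hr at 37C, then given CellTiter-Fluor for 30 min; viability was read as fluorescence in the reporter wells.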
# [4] = molecular target: Peroxisome proliferator-activated receptor gamma (Homo sapiens) (UniProt P37231); assay: qHTS assay to identify small molecule agonists of the peroxisome proliferator-activated receptor gamma (PPARg) signaling pathway (AID 743094; active means well fitted activation curve with a large enough effect in the signal ratio in the repeat runs, not every such curve was filed as active; the % refers to the signal ratio; further: potency means the concentration at half of the fitted maximal effect)
# Chain of Peroxisome proliferator-activated receptor gamma (Homo sapiens) (P37231 whole entry, looked up): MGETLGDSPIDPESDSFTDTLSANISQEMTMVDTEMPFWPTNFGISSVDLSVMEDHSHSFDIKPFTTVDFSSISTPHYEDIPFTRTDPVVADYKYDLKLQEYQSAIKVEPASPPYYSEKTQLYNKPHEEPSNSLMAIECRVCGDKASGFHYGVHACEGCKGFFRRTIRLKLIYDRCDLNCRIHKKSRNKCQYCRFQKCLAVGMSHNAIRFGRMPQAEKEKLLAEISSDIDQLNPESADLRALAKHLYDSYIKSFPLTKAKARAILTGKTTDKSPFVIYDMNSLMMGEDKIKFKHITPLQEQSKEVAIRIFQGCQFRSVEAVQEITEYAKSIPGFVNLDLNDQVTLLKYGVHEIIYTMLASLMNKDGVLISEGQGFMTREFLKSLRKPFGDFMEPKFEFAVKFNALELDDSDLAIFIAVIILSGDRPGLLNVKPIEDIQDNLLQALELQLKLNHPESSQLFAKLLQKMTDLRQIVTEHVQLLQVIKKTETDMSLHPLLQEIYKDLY
# Summary of the method: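 Agonist activity was taken from a beta-lactamase reporter (FRET substrate, 1 h at room temperature) in HEK293H cells carrying a PPARg UAS-bla construct. Compounds in DMSO were incubated 17 h at 37C after a 5 h cell pre-incubation.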
# [5] = qHTS assay to identify small molecule antagonists of the peroxisome proliferator-activated receptor gamma (PPARg) signaling pathway - cell viability counter screen (AID 743194); details: Potency: co-treated with 50 nM rosiglitazone unless noted; further: nearly all actives have a fitted effect of over 55% in size; further: potency means the concentration at half of the fitted maximal effect
# Summary of the method: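 PPARg-UAS-bla HEK293H cells were plated, rested 5 h at 37 C, then treated with compounds plus rosiglitazone (50 nM final) for 17 h at 37 C; viability was then read by CellTiter-Glo luminescence after 30 min at room temperature.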
# [6] = qHTS assay for small molecule agonists of the antioxidant response element (ARE) signaling pathway (AID 743202; active means well fitted activation curve with a large enough effect in the signal ratio in the repeat runs, not every such curve was filed as active; the % refers to the signal ratio)
# Summary of the method: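 Following a 16 h, 37 C exposure of reporter HepG2 cells (ARE-driven beta-lactamase, 2,000 cells/well) to compounds, FRET substrate was applied for 2 h at room temperature and fluorescence intensity recorded.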
# [7] = qHTS assay for small molecule agonists of the antioxidant response element (ARE) signaling pathway - cell viability counter screen (AID 743203; calls by dose curve; further: nearly all actives have a fitted effect of over 55% in size; further: potency means the concentration at half of the fitted maximal effect)
# Summary of the method: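 Viability counter screen: CellTiter-Glo luminescence, read after 30 min at room temperature, in ARE-bla HepG2 wells. Compound exposure lasted 16 h at 37C/5% CO2, following a 5 h pre-incubation of the cells after plating.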
# [8] = qHTS assay for small molecule activators of the heat shock response signaling pathway - cell viability counter screen (AID 743209); further: nearly all actives have a fitted effect of over 50% in size; further: potency means the concentration at half of the fitted maximal effect
# Summary of the method: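 Cytotoxicity counter screen run in the same wells as the heat-shock bla reporter assay: HeLa HSE-bla cells, 5 h compound exposure at 37 C, viability read by CellTiter-Glo luminescence.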
# [9] = qHTS assay for small molecule activators of the heat shock response signaling pathway (AID 743210; active means well fitted activation curve with a large enough effect in the signal ratio in the repeat runs, with a control signal flat, not every such curve was filed as active; the % refers to the signal ratio; further: series mostly up to about 63 µM)
# Summary of the method: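 Heat shock element–beta-lactamase HeLa reporter cells; qHTS with compounds for 5 h at 37 C; detection by FRET substrate fluorescence after 2.5 h at RT.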
# [10] = qHTS assay to identify small molecule agonists of the peroxisome proliferator-activated receptor delta (PPARd) signaling pathway - cell viability counter screen (AID 743211); further: nearly all actives have a fitted effect of over 55% in size; further: potency means the concentration at half of the fitted maximal effect
# Summary of the method: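 PPARd-bla HEK293H cells (3000/well) were pre-incubated 5 h at 37 C, then exposed to compound for 17 h at 37 C. After 2 h with LiveBLAzer substrate, CellTiter-Glo was added to the same wells; luminescence read after 30 min at room temperature.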
# [11] = molecular target: Peroxisome proliferator-activated receptor delta (Homo sapiens) (UniProt Q03181); assay: qHTS assay to identify small molecule agonists of the peroxisome proliferator-activated receptor delta (PPARd) signaling pathway (AID 743212; calls by dose curve)
# Chain of Peroxisome proliferator-activated receptor delta (Homo sapiens) (Q03181 whole entry, looked up): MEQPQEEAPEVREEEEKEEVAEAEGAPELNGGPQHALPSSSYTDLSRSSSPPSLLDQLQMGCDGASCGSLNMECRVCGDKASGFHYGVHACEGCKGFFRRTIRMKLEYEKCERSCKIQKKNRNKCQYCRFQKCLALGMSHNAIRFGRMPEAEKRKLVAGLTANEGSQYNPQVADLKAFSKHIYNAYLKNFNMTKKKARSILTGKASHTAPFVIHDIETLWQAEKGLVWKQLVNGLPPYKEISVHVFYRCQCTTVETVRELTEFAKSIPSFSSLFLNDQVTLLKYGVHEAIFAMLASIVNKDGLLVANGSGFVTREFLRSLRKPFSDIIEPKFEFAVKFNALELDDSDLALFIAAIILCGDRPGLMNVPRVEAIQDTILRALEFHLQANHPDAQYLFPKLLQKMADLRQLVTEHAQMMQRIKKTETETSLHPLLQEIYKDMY
# Summary of the method: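 Beta-lactamase reporter read by fluorescence (LiveBLAzer B/G FRET, 2 h, room temperature). Test agents, in DMSO, incubated at 37 C with PPARd-bla HEK293H cells.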
# [12] = qHTS assay to identify small molecule antagonists of the peroxisome proliferator-activated receptor delta (PPARd) signaling pathway - cell viability counter screen (AID 743213); further: nearly all actives have a fitted effect of over 50% in size; further: potency means the concentration at half of the fitted maximal effect
# Summary of the method: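 In this counter screen, HEK293H cells carrying a UAS-beta-lactamase reporter are co-treated with test compounds and 300 nM L165041 (final) for 17 h at 37 C; cell viability is quantified by CellTiter-Glo luminescence.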
# [13] = molecular target: Peroxisome proliferator-activated receptor delta (Homo sapiens) (UniProt Q03181); assay: qHTS assay to identify small molecule antagonists of the peroxisome proliferator-activated receptor delta (PPARd) signaling pathway (AID 743215; active means well fitted inhibition curve with a large enough effect in the signal ratio in the repeat runs, not every such curve was filed as active; the % refers to the signal ratio;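 further: cells stimulated with agonist L165041 at 300 nM final during compound exposure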; further: potency means the concentration at half of the fitted maximal effect)
# Summary of the method: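 Agonist L165041 (300 nM final) added with compound to PPARd-bla HEK293H UAS-bla reporter cells; 17 h incubation at 37 C. Read-out: LiveBLAzer FRET substrate, 2 h at room temperature, fluorescence intensity.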
# [14] = molecular target: Bile acid receptor (Homo sapiens) (UniProt Q96RI1); assay: qHTS assay to identify small molecule antagonists of the farnesoid-X-receptor (FXR) signaling pathway (AID 743217; active means well fitted inhibition curve with a large enough effect in the signal ratio in the repeat runs, not every such curve was filed as active; the % refers to the signal ratio)
# Chain of Bile acid receptor (Homo sapiens) (Q96RI1 whole entry, looked up): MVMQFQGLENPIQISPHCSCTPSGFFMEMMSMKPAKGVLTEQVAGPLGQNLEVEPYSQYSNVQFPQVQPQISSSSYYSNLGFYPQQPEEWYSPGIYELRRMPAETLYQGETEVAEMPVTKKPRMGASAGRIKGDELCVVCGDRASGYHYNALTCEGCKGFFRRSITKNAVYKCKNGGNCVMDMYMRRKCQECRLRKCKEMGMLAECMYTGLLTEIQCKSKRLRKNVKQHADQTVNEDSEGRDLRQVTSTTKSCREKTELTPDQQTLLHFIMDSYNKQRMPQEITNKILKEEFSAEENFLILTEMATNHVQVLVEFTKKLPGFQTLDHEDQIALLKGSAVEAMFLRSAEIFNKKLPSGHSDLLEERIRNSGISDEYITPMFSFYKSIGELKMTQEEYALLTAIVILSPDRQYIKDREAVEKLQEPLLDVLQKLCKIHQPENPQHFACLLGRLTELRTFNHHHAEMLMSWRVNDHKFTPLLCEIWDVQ
# Summary of the method: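 Antagonist mode: chenodeoxycholic acid at 50 uM final stimulates a UAS-driven beta-lactamase reporter in HEK 293T FXR-bla cells during 16 h, 37C compound exposure. Read-out is FRET substrate fluorescence after 2 h at room temperature.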
# [15] = qHTS assay to identify small molecule agonists of the farnesoid-X-receptor (FXR) signaling pathway - cell viability counter screen (AID 743218); further: nearly all actives have a fitted effect of over 45% in size
# Summary of the method: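 Viability counter screen in the same wells: CellTiter-Glo luminescence, 30 min room-temperature incubation, measured after the beta-lactamase read. Cells were GeneBLAzer FXR-UAS-bla HEK 293T, compound-treated 16 h at 37C.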
# [16] = molecular target: Bile acid receptor (Homo sapiens) (UniProt Q96RI1); assay: qHTS assay to identify small molecule agonists of the farnesoid-X-receptor (FXR) signaling pathway (AID 743220; active means well fitted activation curve with a large enough effect in the signal ratio in the repeat runs, not every such curve was filed as active; the % refers to the signal ratio)
# Summary of the method: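 FXR-UAS-bla HEK 293T cells carrying a UAS-driven beta-lactamase reporter were plated for 5 h at 37C/5% CO2, then exposed to DMSO-dissolved Tox21 10K compounds for 16 h at 37C. A LiveBLAzer B/G FRET substrate was loaded for 2 h at room temperature before fluorescence reading.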
# [17] = qHTS assay to identify small molecule antagonists of the farnesoid-X-receptor (FXR) signaling pathway - cell viability counter screen (AID 743221; active means well fitted cell-killing curve with a large enough effect in the repeat runs, not every such curve was filed as active; further: nearly all actives have a fitted effect of over 50% in size; further: potency means the concentration at half of the fitted maximal effect)
# Summary of the method: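 GeneBLAzer FXR-UAS-bla HEK 293T cells, compound plus chenodeoxycholic acid (50 uM final), 16 h at 37 C. CellTiter-Glo added to the same wells after the beta-lactamase read; luminescence read after 30 min at room temperature as viability.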
# [18] = molecular target: Peroxisome proliferator-activated receptor gamma (Homo sapiens) (UniProt P37231); assay: qHTS assay to identify small molecule antagonists of the peroxisome proliferator-activated receptor gamma (PPARg) signaling pathway (AID 743191; calls by dose curve; further: series mostly up to about 63 µM; nearly all actives have a fitted effect of over 30% in size)
# Summary of the method: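 GeneBLAzer PPARg UAS-bla HEK293H cells carrying a UAS-driven beta-lactamase reporter were plated at 3000 cells/well, preincubated 5 h at 37C, then given compound for 17 h at 37C; LiveBLAzer B/G FRET substrate was read after 1 h at room temperature.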
# [19] = molecular target: Vitamin D3 receptor (Homo sapiens) (UniProt P11473); assay: qHTS assay to identify small molecule agonists of the vitamin D receptor (VDR) signaling pathway (AID 743222; calls by dose curve)
# Chain of Vitamin D3 receptor (Homo sapiens) (P11473 whole entry, looked up): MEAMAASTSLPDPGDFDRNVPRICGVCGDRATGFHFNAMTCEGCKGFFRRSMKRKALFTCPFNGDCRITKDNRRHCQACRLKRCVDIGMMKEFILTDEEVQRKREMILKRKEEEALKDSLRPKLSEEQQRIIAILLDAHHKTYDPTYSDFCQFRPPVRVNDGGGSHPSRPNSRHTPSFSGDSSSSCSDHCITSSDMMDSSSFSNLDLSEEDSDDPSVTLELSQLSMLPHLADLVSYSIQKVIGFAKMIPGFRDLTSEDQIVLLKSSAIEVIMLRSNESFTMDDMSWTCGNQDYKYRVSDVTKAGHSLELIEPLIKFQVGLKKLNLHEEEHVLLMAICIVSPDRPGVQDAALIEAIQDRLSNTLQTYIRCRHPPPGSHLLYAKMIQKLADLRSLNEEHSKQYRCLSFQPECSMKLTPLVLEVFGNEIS
# Summary of the method: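 Agonist mode, beta-lactamase reporter: fluorescence from LiveBLAzer B/G FRET substrate (2 h, room temperature) read after 16 h compound treatment at 37 C of VDR-bla cells, which were pre-incubated 4 h after seeding.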
# [20] = molecular target: Vitamin D3 receptor (Homo sapiens) (UniProt P11473); assay: qHTS assay to identify small molecule antagonists of the vitamin D receptor (VDR) signaling pathway (AID 743223; active means well fitted inhibition curve with a large enough effect in the signal ratio in the repeat runs, not every such curve was filed as active; the % refers to the signal ratio)
# Summary of the method: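 VDR-bla cells were treated with compound plus 3 nM final 1alpha,25-dihydroxyvitamin D3 for 16 h at 37C. Beta-lactamase reporter read by B/G FRET substrate fluorescence after 2 h at room temperature. qHTS format.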
SMILES,Potency [1],Potency [2],Potency [3],Potency [4],Potency [5],Potency [6],Potency [7],Potency [8],Potency [9],Potency [10],Potency [11],Potency [12],Potency [13],Potency [14],Potency [15],outcome [16],Potency [17],Potency [18],outcome [19],outcome [20]
C#C[C@]1(O)CC[C@H]2[C@@H]3CCC4=CC(=O)CC[C@]4(C)[C@H]3CC[C@@]21C,inactive,inactive,inactive,inactive,inactive,inactive,inactive,inactive,inactive,inactive,inactive,inactive,inactive,inactive,inactive,inactive,inactive,–,–,–
CCC(CC)Nc1c([N+](=O)[O-])cc(C)c(C)c1[N+](=O)[O-],inactive,inactive,inactive,inactive,–,inactive,inactive,inactive,inactive,inactive,inactive,–,inactive,inactive,–,inactive,inactive,inactive,inactive,inactive
O=C(Nc1ccc(Br)cc1)c1cc(Br)cc(Br)c1O,inactive,5.31 µM (active) and 3.42 µM (active) and 3.06 µM (active),inactive,inactive,488 nM (active) and 245 nM (active) and 3.76 µM (active),–,34.2 µM (active) and 9.69 µM (active) and 13.3 µM (active),–,–,6.14 µM (active) and 2.45 µM (active) and 8.41 µM (active),inactive,1.55 µM (active),6.89 µM (active),–,–,–,9.74 µM (active) and 2.45 µM (active) and 13.3 µM (active),–,inactive,inactive
O=c1oc2ccccc2c(O)c1C(CC(O)c1ccc(-c2ccc(Br)cc2)cc1)c1ccccc1 (stereo unspecified),inactive,inactive,inactive,601 nM (active) and 1.04 µM (active),–,–,inactive,41.3 µM (active),–,inactive,–,inactive,–,inactive,inactive,–,inactive,–,–,–
ClC1C(Cl)C(Cl)C(Cl)C(Cl)C1Cl (stereo unspecified),inactive,inactive,inactive,inactive,–,inactive,–,inactive,inactive,inactive,inactive,inactive,inactive,inactive,inactive,inactive,inactive,inactive,–,–
CC(O)CCO (stereo unspecified),inactive,inactive,inactive,inactive,–,inactive,inactive,inactive,inactive,inactive,inactive,inactive,inactive,–,inactive,–,inactive,inactive,inactive,inactive
O=C1C=CC(=O)C=C1,inactive,inactive,inactive,inactive,–,–,inactive,inactive,inactive,inactive,–,inactive,–,–,–,–,inactive,–,–,–
COC(=O)c1sccc1S(=O)(=O)NC(=O)Nc1nc(C)nc(OC)n1,inactive,inactive,inactive,inactive,–,inactive,inactive,inactive,inactive,inactive,inactive,inactive,inactive,–,inactive,–,inactive,inactive,inactive,inactive
CCOP(=S)(OCC)O/N=C(\C#N)c1ccccc1,inactive,10.6 µM (active) and 21.7 µM (active),inactive,inactive,–,inactive,–,inactive,inactive,inactive,inactive,–,inactive,inactive,inactive,inactive,inactive,inactive,inactive,inactive
CCN(CC)C(=O)/C(Cl)=C(\C)OP(=O)(OC)OC,inactive,inactive,inactive,inactive,inactive,inactive,–,inactive,inactive,inactive,inactive,inactive,inactive,–,inactive,–,inactive,–,inactive,inactive
